Measurements reported in the supplement of paper PMC10105736.
A number with no mark means an inactive call.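 Rule for the calls: active = MAPPIT score above the 99th percentile of random reference set scores in the same batch; inactive = at or below it.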

Test system: sim
Assay: MAPPIT interaction score (arbitrary units); higher = stronger binary interaction signal, active = hit call of the paper
Conditions: MAPPIT configuration: N-C; pair source set: Lit-BM-16
Procedure: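 MAPPIT in HEK293T cells: Drosophila bait and prey ORFs (from the FlyBi ORF collection) were co-transfected in quadruplicate, with two wells stimulated by erythropoietin. Interaction-dependent JAK-STAT activation was read out with a STAT-responsive firefly luciferase reporter. Positive calls use the 99th percentile of random reference set (RRS) scores within each batch […]. Batches Dvs01 and Dvs02 used the N-N configuration and Dvs04 the N-C configuration. Pairs come from FlyBi screens, CuraGen, DPiM, Finley Y2H, Lit-BM-16, Lit-BS-16 and RRS.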
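Note: HEK293T cells with Epo stimulation, STAT-responsive firefly luciferase reporter, fold induction versus unstimulated cells divided by the larger fold induction of two negative controls lacking either bait or prey.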

Chain of tgo (chain, as listed by the source): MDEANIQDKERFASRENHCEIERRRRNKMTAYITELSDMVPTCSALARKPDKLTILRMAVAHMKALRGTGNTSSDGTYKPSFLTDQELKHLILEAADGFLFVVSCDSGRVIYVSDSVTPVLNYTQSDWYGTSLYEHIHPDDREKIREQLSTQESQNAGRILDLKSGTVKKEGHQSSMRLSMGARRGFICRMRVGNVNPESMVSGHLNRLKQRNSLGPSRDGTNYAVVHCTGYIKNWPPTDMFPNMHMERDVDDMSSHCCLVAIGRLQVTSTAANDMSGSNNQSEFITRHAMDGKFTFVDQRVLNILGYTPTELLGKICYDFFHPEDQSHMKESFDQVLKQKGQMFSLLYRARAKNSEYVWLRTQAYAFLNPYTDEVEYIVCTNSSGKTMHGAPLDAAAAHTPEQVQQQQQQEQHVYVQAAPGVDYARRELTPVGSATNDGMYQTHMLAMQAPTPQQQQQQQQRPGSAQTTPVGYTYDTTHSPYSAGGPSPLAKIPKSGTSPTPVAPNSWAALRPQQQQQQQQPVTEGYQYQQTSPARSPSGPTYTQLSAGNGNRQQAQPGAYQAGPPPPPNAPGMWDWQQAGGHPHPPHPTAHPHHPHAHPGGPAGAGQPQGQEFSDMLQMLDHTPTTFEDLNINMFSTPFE

Substance | MAPPIT interaction score
tgo | 2.23

Same assay, conditions: MAPPIT configuration: N-N; pair source set: Lit-BM-16

Substance | MAPPIT interaction score
tgo | 1.37
